Test results: the supplement of paper PMC3334620
Whole data set: some 33,000 sequences, median “E-score (-0.5 to 0.5)” near -0.01, cut for the highest 2% near 0.26. The sample holds the highest values, similar sequences and a random draw of the others, so the mix is not that of the screen.

Target: Ste12 (UniProt P13574)
Assay: PBM E-score (8-mer binding enrichment) (E-score (-0.5 to 0.5)); higher = stronger / more preferred TF binding
Conditions: protein concentration: 200 nM; construct: GST-DNA-binding domain
Description: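 Universal 'all 10-mer' protein binding microarrays (Agilent AMADID 015681) probed with GST-tagged S. cerevisiae TFs (full-length or DBD) made by in vitro transcription/translation (PURExpress), about 100-200 nM. Bound TF was detected with fluorescent anti-GST. Each ungapped 8-mer (which stands for itself and its reverse complement) is scored by the PBM enrichment score (E-score), a modified Wilcoxon-Mann-Whitney statistic from -0.5 to +0.5, computed with the Universal PBM Analysis Suite. Scale: above 0.35 generally sequence-specific binding.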

Sequence of UniProt P13574 (P13574 whole entry): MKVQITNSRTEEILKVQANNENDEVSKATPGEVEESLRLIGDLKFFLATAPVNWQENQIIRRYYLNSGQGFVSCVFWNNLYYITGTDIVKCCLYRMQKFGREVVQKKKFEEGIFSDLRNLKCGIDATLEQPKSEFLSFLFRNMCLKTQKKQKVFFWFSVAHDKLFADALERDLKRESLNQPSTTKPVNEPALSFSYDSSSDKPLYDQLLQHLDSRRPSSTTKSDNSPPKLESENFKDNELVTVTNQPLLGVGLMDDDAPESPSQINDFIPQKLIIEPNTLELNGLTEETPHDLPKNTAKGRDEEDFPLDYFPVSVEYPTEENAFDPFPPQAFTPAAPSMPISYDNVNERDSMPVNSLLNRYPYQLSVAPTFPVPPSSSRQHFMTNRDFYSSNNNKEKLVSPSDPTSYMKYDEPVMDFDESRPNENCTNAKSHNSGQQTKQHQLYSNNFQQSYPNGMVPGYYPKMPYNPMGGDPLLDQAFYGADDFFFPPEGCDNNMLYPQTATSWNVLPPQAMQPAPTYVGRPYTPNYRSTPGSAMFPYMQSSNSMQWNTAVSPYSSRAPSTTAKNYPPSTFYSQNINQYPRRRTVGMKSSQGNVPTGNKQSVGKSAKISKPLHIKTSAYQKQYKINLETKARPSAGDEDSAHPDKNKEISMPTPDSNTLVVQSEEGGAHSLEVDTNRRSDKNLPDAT

Row | Sequence | PBM E-score
1 | AATAAACA | 0.284
2 | AAAGTCGT | -0.0472
3 | AAAATTAG | 0.31
4 | CATGAAAG | -0.00226
5 | AACTTATG | 0.0251
6 | GTGGGGTA | 0.302
7 | GCGGGGGA | -0.143
8 | ATCTTCAC | 0.145
9 | CACCATAG | -0.041
10 | GTGTGAAA | 0.307
11 | GAAACAGC | 0.232
12 | GGTTTACA | -0.0303
13 | AAGTAGTG | -0.075
14 | AGAAGCAA | 0.153
15 | ACATGCAT | 0.0142
16 | AATTTATA | 0.274
17 | TTGAAAAA | 0.323
18 | AGCGAGAT | 0.119
19 | ACGTTTCC | -0.0394
20 | AAAGTTTA | 0.199
21 | AAAGCGAA | 0.133
22 | GAACAAAC | 0.181
23 | GTTAAAAA | 0.291
24 | ACGTTTTA | 0.295
25 | ATGTTTGG | 0.151

Row | Sequence | PBM E-score
26 | CCGCACCC | 0.222
27 | CATTAAAG | 0.034
28 | AGGGGCGC | 0.0204
29 | AAGTAACG | 0.141
30 | ACAACATC | -0.0874
31 | TAAACTAA | 0.148
32 | CCAAACCC | 0.194
33 | ACCCCGCC | 0.41
34 | ACTTAAAA | 0.183
35 | GATCAAAA | 0.194
36 | AATATGAC | 0.0945
37 | ACCCGCCG | 0.137
38 | ACTGCGAT | -0.072
39 | AGGGGCGG | 0.452
40 | GTATGGAC | -0.0968
41 | CTCCCCTA | -0.0541
42 | ACAACTGA | 0.293
43 | AAAACCTT | 0.142
44 | GAAGGCTC | -0.209
45 | AGAAGAGC | -0.161
46 | ATATTAAG | 0.109
47 | AAAACACC | 0.213
48 | TGAAAGAA | 0.131
49 | ACTATTAC | 0.0443
50 | TCCTCCCA | -0.0691

Row | Sequence | PBM E-score
51 | AATAGGGT | 0.148
52 | CCGCGCGA | 0.169
53 | AAACGCTA | 0.112
54 | CTGTGAAC | -0.0759
55 | ATGTCTCG | -0.114
56 | ACCCGCGG | 0.176
57 | GCGATGCA | -0.234
58 | AGCGCTAT | 0.0744
59 | AATACAAC | 0.157
60 | AACACTTC | 0.135
61 | ACGTGAAA | 0.323
62 | CCCCGCCG | 0.242
63 | ACCAGTCT | -0.25
64 | ATTTCAAC | 0.161
65 | GGTAACAA | 0.264
66 | AAATCTGG | 0.21
67 | ATAAAAGC | -0.00425
68 | AATTTACC | 0.137
69 | ATTAATAC | 0.263
70 | CCTGAAAG | -0.179
71 | AAGTTTCA | 0.437
72 | GGAACTAC | -0.105
73 | AACCCAGA | -0.108
74 | AGCAAACC | 0.194
75 | CCGTTTGA | 0.056

Row | Sequence | PBM E-score
76 | CCGGTCTA | -0.191
77 | ACCATAAA | 0.278
78 | AAAACAAG | 0.104
79 | AAAAGTGT | 0.0304
80 | CCAGCTCA | -0.194
81 | TGTTATAA | 0.283
82 | TATAAAGA | 0.0307
83 | ATCTTATA | 0.0647
84 | CTCTGAAG | -0.104
85 | CTTTCTTA | 0.0052
86 | CTATGAAA | 0.211
87 | CTTGTGTA | 0.0226
88 | AAAAAAAA | 0.367
89 | ACTGGGCC | -0.244
90 | AAAAATAA | 0.229
91 | GCCCACCA | -0.0497
92 | GAGCGTGA | -0.0254
93 | ACGAAAAC | 0.25
94 | ATTGAAAT | 0.233
95 | AAAAAAAC | 0.331
96 | CAAAATAC | 0.115
97 | CGAGGGGA | 0.0767
98 | ATTTGAAC | 0.123
99 | TAAAAAAA | 0.313
100 | GAGGTAGC | -0.239

Row | Sequence | PBM E-score
101 | ACCGTTTG | -0.0273
102 | ACATCTTA | -0.0589
103 | ATATATAA | 0.273
104 | GTTAAAAC | 0.174
105 | CTGTAACC | 0.183
106 | ACTGTTTC | 0.289
107 | AGTTAAAA | 0.286
108 | ATACACAC | -0.0713
109 | CGAGGCCG | -0.158
110 | CGTTATAA | 0.143
111 | CCACTGGC | -0.0254
112 | AAAAATCT | 0.318
113 | ATAAGCCC | -0.0186
114 | CCAAAAAA | 0.251
115 | AAAGAAAA | 0.351
116 | ACGCCCCA | 0.239
117 | AAGTAACT | 0.0625
118 | AAACATTC | 0.12
119 | AGGTTGGA | 0.114
120 | AATATAAT | 0.138
121 | AAACCCAT | 0.131
122 | GGTTTCAA | 0.416
123 | TAGGCGGA | -0.0248
124 | AGTTTTGG | 0.104
125 | GATGAAAA | 0.281

Row | Sequence | PBM E-score
126 | AGTGAAAT | 0.0994
127 | AATACAAG | 0.302
128 | GCGGGAAA | 0.121
129 | ATCAAAAA | 0.316
130 | GATATTGC | 0.0418
131 | CTTTGATA | 0.179
132 | CCCCGTAC | -0.0713
133 | TACCTAAA | 0.138
134 | ATGTCTCA | 0.289
135 | CACCATGA | 0.0412
136 | TCAGGTCA | -0.015
137 | CTGTACTC | -0.247
138 | AGTATAAA | 0.228
139 | ATTACAAA | 0.165
140 | CCCAGGTC | -0.207
141 | AATACAAA | 0.265
142 | TGAATGAA | 0.208
143 | ACGGCAAA | 0.277
144 | AGAGTAGA | -0.0237
145 | ATAACCAA | 0.294
146 | CGTTTCTA | 0.166
147 | CAACAACC | 0.0311
148 | CCAGCAGG | -0.107
149 | ATGGAAAT | 0.0797
150 | TAATTCTA | 0.267

Row | Sequence | PBM E-score
151 | ATGAGTTA | -0.0873
152 | AAACAACC | 0.277
153 | AAAAGTGA | 0.267
154 | CCTAGAGC | -0.189
155 | AATCTAGG | 0.0839
156 | ATGAATGC | 0.138
157 | CTGACTAC | -0.129
158 | ATGAAAAA | 0.305
159 | AACTCAAG | -0.00801
160 | TCATTTCA | 0.242
161 | ACGTTACA | 0.164
162 | ATTATGAA | 0.265
163 | ATCTGAAT | 0.0272
164 | AGGGGAGA | -0.0864
165 | GCGTGACA | 0.126
166 | ATCCGAAT | 0.192
167 | GCGAAGAC | -0.141
168 | GAAACCCA | 0.246
169 | AAACCGCG | 0.287
170 | CTCATAAA | -0.00236
171 | ATCTCGAC | 0.0726
172 | CGAATGAA | 0.084
